Reference: PubChem BioAssay (NCI)
About 83,000 compounds went through this panel and 20% of them were active in at least one assay; those are over-represented in the sample as a whole.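 In brief: 96-well plates, 48 h treatment, single concentration, percent growth endpoint.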 A number with no mark means an inactive call. The source made the active and inactive calls. The calls were made as follows: active = growth percent below 10; inactive = the rest.

What was measured:
Test in all cases: NCI-60 one-dose screen, 48 h (100 = growth as untreated, 0 = no growth, -100 = all killed)
Conditions in all cases: 10 µM unless noted
DU-145 prostate = tested on: DU-145 prostate
K-562 leukemia = tested on: K-562 leukemia
MALME-3M melanoma = tested on: MALME-3M melanoma
MDA-MB-231 breast = tested on: MDA-MB-231 breast
RXF 393 renal = tested on: RXF 393 renal
SF-268 CNS = tested on: SF-268 CNS
SF-295 CNS = tested on: SF-295 CNS
SF-539 CNS = tested on: SF-539 CNS
UACC-257 melanoma = tested on: UACC-257 melanoma
M14 melanoma = tested on: M14 melanoma

| Compound | growth (DU-145 prostate) | growth (K-562 leukemia) | growth (MALME-3M melanoma) | growth (MDA-MB-231 breast) | growth (RXF 393 renal) | growth (SF-268 CNS) | growth (SF-295 CNS) | growth (SF-539 CNS) | growth (UACC-257 melanoma) | growth (M14 melanoma) |
| --- | --- | --- | --- | --- | --- | --- | --- | --- | --- | --- |
| Cc1ccc(C)c(/C=C2\CN(C(=O)OC(C)(C)C)C/C(=C\c3cc(C)ccc3C)C2=O)c1 | 37.7% | 7.09% (active) | 67.7% | 92.1% | 91.1% | 53.6% | 55.9% | 94.9% | 59.4% | 20.1% |
| CCOC(=O)c1[nH]c2c(c1C)-c1[nH]c(=O)c(S(=O)(=O)c3ccccc3)cc1SC2 | 15.4% [100 µM] | 49.8% [100 µM] | 4.32% [100 µM] (active) | 25.6% [100 µM] | -5.27% [100 µM] (active) | 21.8% [100 µM] | 8.44% [100 µM] (active) | 30% [100 µM] | 66.8% [100 µM] | 51.8% [100 µM] |
| C=CC(=O)Nc1ccc(Nc2nccc(-c3ccc(N4CCCC4)c(C#N)c3)n2)cc1 | 36.8% | 16.6% | -41.8% (active) | 60.9% | -54.5% (active) | 43.9% | -36.9% (active) | 51.1% | 39.4% | 3.42% (active) |
| NS(=O)(=O)c1ccc(NC(=O)/C(=C\c2ccc(Cl)cc2Cl)NC(=O)c2ccccc2)cc1 | 109% | 88.2% | 93.2% | 105% | 96% | 94.5% | 104% | 95.7% | 102% | 102% |
| Cc1cccc[n+]1C1c2ccccc2-c2ccccc21 | 110% | 86.6% | 99.3% | 98.5% | 102% | 94.4% | 99.1% | 92.7% | 90.3% | 93.7% |
| COc1ccc2c(c1)/C(=N/c1n[nH]c(=S)s1)C(=O)N2 | 107% | 82.9% | 104% | 87.8% | 113% | 98.8% | 106% | 87.4% | 96.5% | 103% |
| CCCCNC(=O)Oc1ccc(/C(=C(/C)Cc2ccc(OC)cc2)c2ccc(OCCN3CCCCCC3)cc2)cc1 | 91.6% | 10.3% | 99.5% | 81.5% | 75.1% | 83.5% | 92.2% | 95.4% | 94.4% | 91.1% |
| CCOc1ccc(-n2nc(C(=O)NCc3ccccc3OC)nc2-c2cc(OC)c(OC)c(OC)c2)cc1 | 65.2% | 22.1% | 87.5% | 17.8% | 43.5% | 54.1% | 34.8% | 49.2% | 62.7% | 42.2% |
| CO[C@H](C(=O)[C@@H](O)[C@@H](C)O)[C@@H]1Cc2cc3cc(O[C@H]4C[C@@H](O[C@H]5C[C@@H](O)[C@H](O)C(C)O5)[C@H](O)C(C)(O)O4)cc(O)c3c(O)c2C(=O)[C@H]1O[C@H]1C[C@@H](O[C@H]2C[C@@H](O[C@H]3C[C@@H](OC)[C@H](O)C(C)O3)[C@@H](O)C(C)O2)[C@H](O)C(C)O1 (stereo not given in full) | 17.5% | 29.9% | -11.4% (active) | 25.1% | -35.1% (active) | 34.8% | 14.4% | 9.92% (active) | -16% (active) | 34.2% |
| C=C1C(=O)O[C@H]2[C@H]1CC/C(COC(=O)/C=C\C(=O)NCc1ccc(Cn3c(=O)sn(CCCl)c3=O)cc1)=C\CC[C@@]1(C)O[C@@H]21 | 57.6% | 28.9% | 43.6% | 90% | 56.3% | 89% | 103% | 96.5% | 81.8% | 51.6% |
| Cc1ccc(S(=O)(=O)c2nc(-c3ccccc3)oc2Sc2nc3ccccc3s2)cc1 | 100% | 42.9% | 66.4% | 75.3% | 77.3% | 58.3% | 92.1% | 93.3% | 101% | 13.4% |
| Cc1cc2c(cc1C)N(C(=O)CCl)CC(=O)N2 | 78.6% | 2.9% (active) | 9.7% (active) | 51.3% | 31.2% | 60.9% | 99.5% | 93.2% | 59.5% | 55% |
| N#Cc1ccc(O)c(C2=NCC(Cc3ccccc3)O2)c1 (stereo not given) | 55.7% | 26.5% | 64.3% | 77.6% | 62.4% | 52.2% | 31.2% | 68.7% | 63.6% | 45.4% |
